# Structures can show the parent of a compound that is named as a salt.
# Columns and labels:
# [1] = system: CLZ3 (HCA2 human fibroblast dual HR-NHEJ reporter); experiment: NHEJ repair efficiency (GFP+ cells) relative to control (log10 fold); higher = more non-homologous end joining; settings: 5 µM; doxycycline 0.5 ug/mL
# [2] = system: CLZ3 (HCA2 human fibroblast dual HR-NHEJ reporter); experiment: HR repair efficiency (tdTomato+ cells) relative to control (log10 fold); higher = more homologous recombination; settings: 5 µM; doxycycline 0.5 ug/mL
# 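Throughout, for HR repair efficiency (tdTomato+ cells) relative to control: compound given one day before doxycycline, which switches on I-SceI endonuclease expression to create double-strand breaks within the integrated reporter.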
# 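Throughout, for NHEJ repair efficiency (GFP+ cells) relative to control: compound given one day ahead of doxycycline, which switches on I-SceI endonuclease to cut the chromosomally integrated reporter and create DSBs.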
SMILES,NHEJ repair efficiency (log10) [1],HR repair efficiency (log10) [2]
COC1=C[C@@H]2[C@@H]3Cc4ccc(OC)c(O)c4[C@]2(CCN3C)CC1=O [Sinomenine],0.154,0.274
CNCC(O)c1ccc(O)cc1 (stereo not drawn) [Synephrine],0.0915,0.108
COc1cc(C2OCC3C(c4cc(OC)c(O[C@@H]5O[C@H](CO)[C@@H](O)[C@H](O)[C@H]5O)c(OC)c4)OCC23)cc(OC)c1O[C@H]1O[C@@H](CO)[C@H](O)[C@@H](O)[C@@H]1O (stereo partly drawn) [Eleutheroside E],0.119,-0.0597
COc1cc2c3c(c1OC)-c1ccccc1C[C@H]3N(C)CC2 [Nuciferine],0.114,0.137
O=c1ccc2cc(O[C@@H]3O[C@H](CO)[C@@H](O)[C@H](O)[C@H]3O)c(O)cc2o1 [Esculin Sesquihydrate],0.0261,0.046
CCN1C[C@]2(OC(=O)c3ccccc3NC(C)=O)CC[C@H](OC)[C@@]34[C@@H]2C[C@@H]([C@@H]13)[C@@]1(O)C[C@H](OC)[C@H]2C[C@@H]4[C@]1(O)[C@H]2OC [Lappaconitine],0.147,0.0273
Oc1cc(O)cc(/C=C/c2ccc(O)cc2O)c1 [Oxy-Resveratrol],0.00144,-0.164
CC[C@H]1CN2CC[C@]3(C(=O)Nc4ccccc43)[C@@H]2C[C@@H]1/C(=C\OC)C(=O)OC [Rhynchophylline],-0.15,-0.0611
CC(=O)[C@]1(O)CC[C@@]2(O)[C@]1(C)[C@H](OC(=O)/C=C(\C)C(C)C)C[C@@H]1[C@@]3(C)CC[C@H](O)CC3=CC[C@]12O [Caudatin],-0.0815,-0.0376
O=C/C=C/c1ccccc1 [Cinnamaldehyde],0.0683,-0.0835
N#C/C=C1/C=C[C@@H](O)[C@H](O)[C@H]1O[C@@H]1O[C@H](CO)[C@@H](O)[C@H](O)[C@H]1O [Lithospermoside],0.0837,0.0424
COC[C@]12CN(C)[C@@H]3[C@@H]4[C@H](OC)[C@H]1[C@@]3([C@@H](OC)C[C@H]2O)[C@@H]1C[C@@]2(O)[C@H](OC(=O)c3ccccc3)[C@@H]1[C@]4(OC(C)=O)[C@@H](O)[C@@H]2OC [Mesaconitine],-0.0215,0.0192
"C/C1=C\C2C(CCC3(CO3)C(O)C3C(O)C(C)CC3(O)C1=O)C2(C)C (stereo not drawn) [6,17-Epoxylathyrol]",-0.129,0.0115
CN[C@@H](C)[C@H](O)c1ccccc1 [Ephedrine hydrochloride],0.0488,-0.0579
CCN1C[C@]2(COC)[C@H](O)C[C@H](OC)[C@]34C1[C@H]([C@H](OC)[C@H]23)[C@]1(O)[C@H]2[C@@H](O)[C@](O)(C[C@H]24)[C@@H](OC)[C@@H]1O [Aconine],-0.104,0.0705
O=C(/C=C/c1ccccc1)OC[C@H]1O[C@@H](O[C@@H]2OC=C[C@H]3[C@H](O)[C@@H]4O[C@]4(CO)[C@@H]23)[C@H](O)[C@@H](O)[C@@H]1O [Picroside I],-0.0564,-0.0261
COc1cc(C(=O)OC2C3C=COC(OC4OC(CO)C(O)C(O)C4O)C3C3(CO)OC23)ccc1O (stereo not drawn) [Amphicoside Ii],0.0243,-0.0261
C=C[C@H]1[C@H](O[C@@H]2O[C@H](CO)[C@@H](O)[C@H](O)[C@H]2O)OC=C2C(=O)OCC[C@H]21 [Sweroside],0.0688,0.0254
COc1cc2occc2c2oc(=O)ccc12 [Isobergapten],-0.0955,-0.063
CCN1CC2(COC)CCC(O)C34C5CC6C(OC)CC(O)(C5C6O)C(C(OC)C23)C14 (stereo not drawn) [Bullatine B],-0.0469,0.0659
C/C=C/C#CC#C/C=C/c1ccco1 [Atractylodin],0.014,0.114
C=CCSSCC=C [Garlicin],-0.0895,-0.0428
CC(C)=CCCC(C)(O)C1CCC2(C)C1C(O)CC1C3(C)CCC(O)C(C)(C)C3C(OC3OC(CO)C(O)C(O)C3O)CC12C (stereo not drawn) [R-Ginsenoside Rh1],-0.0562,0.0565
O=C(O)[C@@H]1[C@H](C(=O)O)[C@H]2CC[C@@H]1O2 [Endothall Disodium Salt],0.13,0.143
